The full data set covers some 7,900 targets. This sample favours those with a hit. About 0.6% of all pairs of compound and target were hits. Unmarked numbers belong to inactive results.
compound: C1=CC2=C(C=CC(=C2)/C=C\3/C(=O)NC(=NCC4=CC=CS4)S3)N=C1; experiment: log2 fold change, soluble protein after heating vs DMSO (PISA); higher = thermal stabilisation; K562 cells, 10 uM, 30 min; active = over 0.2 and 3.5 SD of the protein, either way, in both replicates (recomputed)
Outline: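 Soluble protein was defined as the supernatant after 21,000xg for 90 min. It came from K562 cells at 2×10^6 cells/mL given 10 μM compound for 30 min, heated in aliquots for 3 min across 48°C-58°C, pooled, and extracted in PBS with 0.5% NP-40 at 4°C, and was quantified by TMTpro 16plex LC-MS/MS with equalised channel sums. Thermal stability against control samples, from duplicates, is reported as log2 fold change.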

UniProt P51687, sequence (P51687 whole entry, looked up): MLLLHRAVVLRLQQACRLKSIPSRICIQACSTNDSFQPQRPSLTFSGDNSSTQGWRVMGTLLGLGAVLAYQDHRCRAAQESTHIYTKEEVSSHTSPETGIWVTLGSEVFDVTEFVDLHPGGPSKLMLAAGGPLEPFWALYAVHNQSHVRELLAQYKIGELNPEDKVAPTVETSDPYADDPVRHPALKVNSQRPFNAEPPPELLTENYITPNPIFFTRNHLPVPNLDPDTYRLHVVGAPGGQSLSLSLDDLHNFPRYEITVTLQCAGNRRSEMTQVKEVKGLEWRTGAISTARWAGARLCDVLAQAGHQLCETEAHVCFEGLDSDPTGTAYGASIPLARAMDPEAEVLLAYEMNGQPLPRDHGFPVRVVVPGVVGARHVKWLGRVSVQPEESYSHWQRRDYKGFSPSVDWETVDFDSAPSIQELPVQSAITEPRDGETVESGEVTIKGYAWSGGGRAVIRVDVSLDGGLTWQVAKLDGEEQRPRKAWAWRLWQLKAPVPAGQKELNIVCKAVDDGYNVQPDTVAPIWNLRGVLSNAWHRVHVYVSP
UniProt Q8N357, sequence (Q8N357 whole entry, looked up): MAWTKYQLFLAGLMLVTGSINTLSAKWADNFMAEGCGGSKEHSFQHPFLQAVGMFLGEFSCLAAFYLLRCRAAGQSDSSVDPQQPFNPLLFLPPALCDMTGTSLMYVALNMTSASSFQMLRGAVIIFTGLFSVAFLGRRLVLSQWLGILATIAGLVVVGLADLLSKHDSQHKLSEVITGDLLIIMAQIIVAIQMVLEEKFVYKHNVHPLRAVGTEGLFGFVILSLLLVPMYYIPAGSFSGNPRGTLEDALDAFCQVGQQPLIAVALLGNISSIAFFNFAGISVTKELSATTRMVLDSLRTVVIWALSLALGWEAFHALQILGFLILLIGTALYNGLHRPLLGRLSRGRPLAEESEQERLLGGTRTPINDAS
UniProt Q13242, sequence (Q13242 whole entry, looked up): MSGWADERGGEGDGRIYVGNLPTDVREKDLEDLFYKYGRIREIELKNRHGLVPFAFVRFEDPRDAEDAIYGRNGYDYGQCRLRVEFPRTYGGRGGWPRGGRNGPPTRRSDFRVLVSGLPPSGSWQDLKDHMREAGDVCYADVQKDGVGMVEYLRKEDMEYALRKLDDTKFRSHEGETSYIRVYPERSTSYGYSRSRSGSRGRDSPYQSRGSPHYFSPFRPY
UniProt A6NHR9, sequence (A6NHR9 whole entry, looked up): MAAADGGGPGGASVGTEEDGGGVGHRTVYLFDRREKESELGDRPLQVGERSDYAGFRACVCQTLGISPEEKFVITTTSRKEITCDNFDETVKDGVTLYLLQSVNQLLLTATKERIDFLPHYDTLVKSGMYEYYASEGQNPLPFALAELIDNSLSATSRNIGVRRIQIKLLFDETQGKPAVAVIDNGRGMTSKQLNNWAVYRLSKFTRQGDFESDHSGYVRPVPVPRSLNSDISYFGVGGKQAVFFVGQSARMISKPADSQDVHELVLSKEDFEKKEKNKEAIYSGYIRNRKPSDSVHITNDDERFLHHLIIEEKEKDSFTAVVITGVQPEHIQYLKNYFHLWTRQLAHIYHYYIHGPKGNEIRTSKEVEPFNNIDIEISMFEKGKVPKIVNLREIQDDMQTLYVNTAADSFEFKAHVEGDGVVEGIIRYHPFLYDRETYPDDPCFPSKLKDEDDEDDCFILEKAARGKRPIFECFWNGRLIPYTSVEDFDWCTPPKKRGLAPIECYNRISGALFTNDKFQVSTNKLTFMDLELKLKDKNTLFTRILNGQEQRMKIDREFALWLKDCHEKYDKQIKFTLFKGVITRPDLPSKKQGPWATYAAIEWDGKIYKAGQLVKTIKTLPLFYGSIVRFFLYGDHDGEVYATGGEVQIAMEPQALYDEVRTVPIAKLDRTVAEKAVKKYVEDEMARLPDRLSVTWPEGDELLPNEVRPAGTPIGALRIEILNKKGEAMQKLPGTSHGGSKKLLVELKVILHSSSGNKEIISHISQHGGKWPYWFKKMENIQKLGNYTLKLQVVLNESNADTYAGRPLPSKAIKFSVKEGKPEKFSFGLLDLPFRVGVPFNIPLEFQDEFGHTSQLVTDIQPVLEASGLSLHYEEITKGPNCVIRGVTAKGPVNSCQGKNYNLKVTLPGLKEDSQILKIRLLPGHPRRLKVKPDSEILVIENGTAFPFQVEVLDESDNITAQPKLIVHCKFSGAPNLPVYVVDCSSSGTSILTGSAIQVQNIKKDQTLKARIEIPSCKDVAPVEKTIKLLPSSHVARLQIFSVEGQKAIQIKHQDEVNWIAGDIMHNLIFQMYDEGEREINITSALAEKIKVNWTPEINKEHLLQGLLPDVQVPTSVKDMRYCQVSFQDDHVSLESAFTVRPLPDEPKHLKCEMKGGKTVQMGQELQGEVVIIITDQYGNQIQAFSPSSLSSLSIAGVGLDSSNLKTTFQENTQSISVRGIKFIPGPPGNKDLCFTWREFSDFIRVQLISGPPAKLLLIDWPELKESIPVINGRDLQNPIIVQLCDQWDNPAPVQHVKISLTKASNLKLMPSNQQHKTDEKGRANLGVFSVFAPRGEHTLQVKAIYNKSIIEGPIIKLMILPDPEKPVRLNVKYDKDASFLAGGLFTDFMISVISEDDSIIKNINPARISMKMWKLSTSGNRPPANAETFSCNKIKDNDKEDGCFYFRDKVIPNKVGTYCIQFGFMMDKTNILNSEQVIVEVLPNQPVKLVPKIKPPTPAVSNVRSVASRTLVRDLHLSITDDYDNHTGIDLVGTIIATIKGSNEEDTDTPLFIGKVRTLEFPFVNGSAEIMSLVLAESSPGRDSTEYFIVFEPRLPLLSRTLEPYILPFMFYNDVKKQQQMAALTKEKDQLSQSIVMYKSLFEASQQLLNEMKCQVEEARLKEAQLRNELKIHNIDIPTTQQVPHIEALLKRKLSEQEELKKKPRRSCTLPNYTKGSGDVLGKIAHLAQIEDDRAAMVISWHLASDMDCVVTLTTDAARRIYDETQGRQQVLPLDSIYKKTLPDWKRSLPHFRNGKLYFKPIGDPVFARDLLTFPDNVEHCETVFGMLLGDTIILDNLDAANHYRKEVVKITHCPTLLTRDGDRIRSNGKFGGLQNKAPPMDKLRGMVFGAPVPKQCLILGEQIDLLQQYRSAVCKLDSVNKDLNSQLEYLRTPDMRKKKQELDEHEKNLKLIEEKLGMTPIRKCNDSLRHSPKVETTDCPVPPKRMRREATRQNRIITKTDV
UniProt Q86UE8, sequence (Q86UE8 whole entry, looked up): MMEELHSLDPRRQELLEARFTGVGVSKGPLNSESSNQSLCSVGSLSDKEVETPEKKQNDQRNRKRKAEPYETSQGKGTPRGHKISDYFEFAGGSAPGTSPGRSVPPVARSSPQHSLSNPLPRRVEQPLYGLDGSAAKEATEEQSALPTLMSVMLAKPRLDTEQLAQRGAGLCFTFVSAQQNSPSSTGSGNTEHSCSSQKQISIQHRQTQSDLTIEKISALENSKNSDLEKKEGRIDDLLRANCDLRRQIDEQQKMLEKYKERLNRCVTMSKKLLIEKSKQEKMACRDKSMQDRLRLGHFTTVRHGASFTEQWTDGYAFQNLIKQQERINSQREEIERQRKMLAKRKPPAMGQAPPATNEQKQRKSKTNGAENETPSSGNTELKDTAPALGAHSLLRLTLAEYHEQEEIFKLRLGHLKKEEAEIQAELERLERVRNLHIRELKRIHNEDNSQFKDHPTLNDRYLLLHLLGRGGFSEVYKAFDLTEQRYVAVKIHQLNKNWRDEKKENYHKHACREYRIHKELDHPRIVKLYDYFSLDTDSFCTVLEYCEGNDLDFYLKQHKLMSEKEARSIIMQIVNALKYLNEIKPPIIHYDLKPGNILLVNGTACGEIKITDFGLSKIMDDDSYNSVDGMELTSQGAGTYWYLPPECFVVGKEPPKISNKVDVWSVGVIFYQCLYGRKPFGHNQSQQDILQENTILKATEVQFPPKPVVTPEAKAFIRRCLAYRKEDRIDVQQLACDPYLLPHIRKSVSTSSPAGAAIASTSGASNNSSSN
UniProt O95772, sequence (O95772 whole entry, looked up): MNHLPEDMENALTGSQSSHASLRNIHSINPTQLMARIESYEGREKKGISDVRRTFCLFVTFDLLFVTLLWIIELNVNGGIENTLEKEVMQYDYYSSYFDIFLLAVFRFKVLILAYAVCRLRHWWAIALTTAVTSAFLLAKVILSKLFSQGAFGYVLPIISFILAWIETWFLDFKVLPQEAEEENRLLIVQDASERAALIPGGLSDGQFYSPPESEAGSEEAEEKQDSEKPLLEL
UniProt Q96BZ9, sequence (Q96BZ9 whole entry, looked up): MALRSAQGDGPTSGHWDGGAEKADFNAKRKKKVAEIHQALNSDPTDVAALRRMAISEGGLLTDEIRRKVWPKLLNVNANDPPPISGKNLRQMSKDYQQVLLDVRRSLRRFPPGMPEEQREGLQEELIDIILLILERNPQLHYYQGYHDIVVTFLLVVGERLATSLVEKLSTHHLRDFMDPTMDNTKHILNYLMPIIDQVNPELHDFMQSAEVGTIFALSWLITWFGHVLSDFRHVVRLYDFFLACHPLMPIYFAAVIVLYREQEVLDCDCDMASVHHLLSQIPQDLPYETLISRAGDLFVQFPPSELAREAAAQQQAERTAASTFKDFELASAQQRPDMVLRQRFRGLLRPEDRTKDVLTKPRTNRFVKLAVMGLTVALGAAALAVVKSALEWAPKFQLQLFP
UniProt Q92844, sequence (Q92844 whole entry, looked up): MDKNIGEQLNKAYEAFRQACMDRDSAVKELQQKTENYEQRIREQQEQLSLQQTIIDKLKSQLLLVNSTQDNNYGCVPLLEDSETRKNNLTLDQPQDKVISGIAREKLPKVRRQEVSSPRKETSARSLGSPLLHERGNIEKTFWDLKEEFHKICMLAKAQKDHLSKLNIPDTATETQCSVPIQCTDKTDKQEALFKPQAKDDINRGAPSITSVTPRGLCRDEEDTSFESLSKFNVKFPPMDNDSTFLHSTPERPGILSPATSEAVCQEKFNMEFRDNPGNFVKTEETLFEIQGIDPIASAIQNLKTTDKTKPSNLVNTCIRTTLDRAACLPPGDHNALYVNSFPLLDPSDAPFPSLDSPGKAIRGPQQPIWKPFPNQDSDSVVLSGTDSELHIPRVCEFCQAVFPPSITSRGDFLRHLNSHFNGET

Target	log2 fold change
STK38 (UniProt Q15208)	0.014
TBC1D24 (UniProt Q9ULP9)	0.072
SMARCA4 (UniProt P51532)	0.035
TAOK3 (UniProt Q9H2K8)	0.02
SP100 isoform 4 (UniProt P23497)	-0.071
SLC35B4 (UniProt Q969S0)	0.085
TBRG4 (UniProt Q969Z0)	0.063
TIMM10B (UniProt Q9Y5J6)	0.216
SMIM20 isoform 2 (UniProt Q8N5G0)	-0.088
SPTBN4 (UniProt Q9H254)	0.066
TGFBI (UniProt Q15582)	0.132
STARD3NL (UniProt O95772)	0.169
TJP1 (UniProt Q07157)	0.013
TANGO6 (UniProt Q9C0B7)	-0.001
TANK (UniProt Q92844)	0.002
SRC isoform 2 (UniProt P12931)	0.088
SUOX (UniProt P51687)	0.027
SNRNP40 (UniProt Q96DI7)	-0.007
SNX11 (UniProt Q9Y5W9)	-0.048

Target	log2 fold change
TIMM13 (UniProt Q9Y5L4)	0.003
TATDN2 (UniProt Q93075)	0.043
SRSF9 (UniProt Q13242)	-0.211
SLC35F6 (UniProt Q8N357)	-0.013
SMCHD1 (UniProt A6NHR9)	0.325
SP3 (UniProt Q02447)	0.003
TBC1D20 isoform 3 (UniProt Q96BZ9)	0.047
SYK (UniProt P43405)	0.031
TIMM29 (UniProt Q9BSF4)	0.064
SMARCE1 (UniProt Q969G3)	0.009
SRSF6 (UniProt Q13247)	-0.325
SRSF4 (UniProt Q08170)	-0.155
SULT1A1 (UniProt P50225)	0.375 (active)
SLC27A4 (UniProt Q6P1M0)	0.082
SSB (UniProt P05455)	-0.043
TLK2 isoform 2 (UniProt Q86UE8)	-0.041
TMBIM1 (UniProt Q969X1)	0.198
STK11IP (UniProt Q8N1F8)	0.094

— the supplement of paper PMC10849652
